Screening data from PubChem BioAssay.
Sfp PPTase inh – blocks B. subtilis Sfp PPTase activity | Potency, µM, for inactives: largest response in the series, negative = inhibition, actives largely listed as inhibitors | Q9F4F7 | 3.5% of 310,000 active | Biochemical Sfp PPTase activity, qHTS;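 also: the enzyme is Sfp with the accession as filed and its product quenches rhodamine fluorescence; potency is read from the fitted curve at half-maximal effect; 0% = enzyme reaction without inhibitor and -100% = no enzyme wells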
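Step 1, compound plus 15 nM Sfp-PPTase, 15 min, room temperature. Step 2, add rhodamine-CoA (5 uM) and BHQ-2-YbbR (12.5 uM). Step 3, read 525/598 nm fluorescence at 0 and 30 min.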
G9a block – blocks human histone lysine methyltransferase G9a; Q96KQ7; G9a H3K9 monomethylation, AlphaScreen, 2 h; Potency, µM (top dose mostly 102 µM), inactives show at the top dose activity, negative = inhibition, most hits filed as inhibitors; 8.8% of 350,000 active; also: potency is read from the fitted curve at half-maximal effect; nearly all actives have a fitted effect of over 75% in size
Target sequence (Q96KQ7 913-1193 limits assumed): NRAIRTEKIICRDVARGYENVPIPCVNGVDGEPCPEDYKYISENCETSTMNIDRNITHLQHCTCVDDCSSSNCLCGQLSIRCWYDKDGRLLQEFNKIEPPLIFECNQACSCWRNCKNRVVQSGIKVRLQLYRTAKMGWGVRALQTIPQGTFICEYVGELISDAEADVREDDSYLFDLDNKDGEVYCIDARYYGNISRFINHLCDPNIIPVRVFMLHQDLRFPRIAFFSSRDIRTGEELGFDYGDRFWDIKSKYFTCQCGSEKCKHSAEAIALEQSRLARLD
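AlphaScreen read-out: biotin-H3K9 peptide (500 nM) methylation by 20 nM enzyme with 20 uM SAM, 2 h at room temperature after 15 min compound preincubation; anti-monomethyl H3K9 antibody plus donor/acceptor beads, 10 min dark.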
Mm-Cpn inhibitor – M. maripaludis TRiC chaperonin inhibition; Potency, µM (top dose mostly 76.9 µM), inactives show top-dose activity, negative = inhibition, most hits filed as inhibitors; 0.031% of 330,000 active; purified Mm-Cpn ATPase, ADP Transcreener TR-FRET; also: potency is read from the fitted curve at half-maximal effect; nearly all actives have a fitted effect of over 80% in size
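Measured: ADP formation by purified Mm-CPN. Conditions: 25 nM protein, 10 uM ATP, Tris pH 7.4 with Mg2+, K+ and DTT, 37°C for 30 min. Detection: Transcreener HTRF after 30 min at room temperature.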
VDR inh – inhibitors of human vitamin D receptor; 0.93% of 400,000 active; AID 504847; P11473; Potency, µM, for inactives: max response, negative = inhibition, usual class: inhibitors; VDR-SRC2-3 peptide fluorescence polarization, 2 h; also: potency is read from the fitted curve at half-maximal effect
Target sequence (P11473 whole entry, looked up): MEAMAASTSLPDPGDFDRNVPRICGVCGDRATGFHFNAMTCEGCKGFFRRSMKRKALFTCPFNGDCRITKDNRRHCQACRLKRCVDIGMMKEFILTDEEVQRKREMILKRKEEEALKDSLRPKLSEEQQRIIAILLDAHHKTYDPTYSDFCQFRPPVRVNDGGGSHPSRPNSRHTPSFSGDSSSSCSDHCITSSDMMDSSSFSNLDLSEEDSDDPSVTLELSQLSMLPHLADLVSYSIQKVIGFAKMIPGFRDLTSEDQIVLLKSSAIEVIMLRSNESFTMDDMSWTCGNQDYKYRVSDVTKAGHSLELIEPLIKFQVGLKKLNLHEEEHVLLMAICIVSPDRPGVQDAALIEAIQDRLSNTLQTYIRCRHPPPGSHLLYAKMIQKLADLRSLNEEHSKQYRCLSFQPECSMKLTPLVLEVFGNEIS
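Two reagent solutions held at 4 deg C in the dark were dispensed, compounds pinned at 23 nl, and the mixture incubated 2 h at room temperature. Read-out: fluorescence polarization of VDR–SRC2-3 peptide binding.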
PLK1 PBD block – inhibitors of human PLK1 polo-box domain binding; Potency, µM, without a hit: max response, negative = inhibition, usual class: inhibitors; Plk1 PBD binding of FITC phosphopeptide, fluorescence polarization; P53350; 2.8% of 360,000 active; also: potency is read from the fitted curve at half-maximal effect; series mostly up to about 57 µM; nearly all actives have a fitted effect of over 65% in size
CCT chaperon mod – changes cytosolic chaperonin activity; activity change, % (concentration not given with the values), hits read low; AID 651819; 0.3% of 360,000 active; purified chaperonin ATPase assay, HTRF ADP detection, 30 min; in the data active = activity change below about -30%
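Enzyme 40 or 20 nM (batch-dependent) in Tris pH 7.4/KCl/MgCl2/DTT; cpd 76 uM single point; ATP 10 uM; 30 min 37 °C; Transcreener ADP HTRF detection, 30 min RT; ratio 665/615.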
* hit, by the source's call; [ ] = dose if it differs, or a comment. Rows were chosen to be rich in hits. Some 10% of all compounds tested hit in one or more screens of this group. Unless noted, calls follow the shape of the dose curve; as a rule, active = well fitted curve in the direction sought with a large enough effect; inconclusive = small, poorly fitted or top-dose-only effect, or another doubt; inactive = no such curve, though single readings can be large; an effect the other way counts as inactive or inconclusive. Unless noted, % is scaled to controls: 0 for no effect and ±100 for the full control effect.

Results for O=C(CC1C(=O)NCCN1CC1CCCCC1)NCc1ccc(Cl)cc1 (stereo not drawn) ?
Sfp PPTase inh: 4%; G9a block: -41%; Mm-Cpn inhibitor: -6%; VDR inh: -11%; PLK1 PBD block: -8%; CCT chaperon mod: 2

What do the screens show for `COC(=O)/C=C/C(=O)Nc1cccnc1`?
Sfp PPTase inh: 19%; G9a block: 50µM*; Mm-Cpn inhibitor: 1%; VDR inh: 1%; PLK1 PBD block: -14%; CCT chaperon mod: -8

Results for Cn1c(=O)c(Oc2ccc(Cl)cc2)c(O)c2ccccc21 ?
Sfp PPTase inh: 13%; G9a block: 79µM*; Mm-Cpn inhibitor: -2%; VDR inh: 2%; PLK1 PBD block: -9%; CCT chaperon mod: 0

What do the screens show for `COCCNc1nc(-c2ccc(C(=O)N(C)C)cc2)nc2ccccc12`?
Sfp PPTase inh: 6%; G9a block: -7%[0.501 µM]; VDR inh: 23%

Results for Cc1cccc(NC(=O)CN2C(=O)N/C(=C/c3cc(C)n(C)c3C)C2=O)c1 ?
Sfp PPTase inh: 12%; G9a block: 56µM*; Mm-Cpn inhibitor: -13%; VDR inh: -10%; PLK1 PBD block: -13%; CCT chaperon mod: 0

Results for COC(CNC(=O)CCc1c(C)nc2c(-c3ccc(F)cc3)c(C)nn2c1C)OC ?
Sfp PPTase inh: 5%; G9a block: 1%[59 µM]; Mm-Cpn inhibitor: 0%; VDR inh: -17%; PLK1 PBD block: 30µM*; CCT chaperon mod: -1

Results for S=C1SCN(Cc2ccccc2)CN1Cc1ccccc1 ?
Sfp PPTase inh: -10%; G9a block: 183%; Mm-Cpn inhibitor: 1%; VDR inh: 16%; PLK1 PBD block: 0%; CCT chaperon mod: -1

Results for O=C(c1ccccc1Cl)n1nc(-c2ccco2)nc1NCc1cccs1 ?
G9a block: -31%[59 µM]; VDR inh: 7%

What do the screens show for `CCOc1ccc(N(C)c2ccc(/C=C3/SC(=S)NC3=O)cc2)cc1`?
Sfp PPTase inh: -13%; Mm-Cpn inhibitor: 2%; VDR inh: 1%; PLK1 PBD block: 1%; CCT chaperon mod: -4

What do the screens show for `C(=NN=Cc1c[nH]c2ccccc12)c1c[nH]c2ccccc12`?
PLK1 PBD block: -5%; CCT chaperon mod: -1

What do the screens show for `c1ccc(Nc2scc(-c3ccccc3)[n+]2Cc2ccco2)cc1`?
Sfp PPTase inh: 20µM*; G9a block: 16µM*; Mm-Cpn inhibitor: -7%; VDR inh: -19%; PLK1 PBD block: -3%; CCT chaperon mod: 2

What do the screens show for `COC(=O)C1=C(O)/C(=C\c2ccc(CNC(=O)C(=O)Nc3ccc(C)c(C)c3)o2)N=C1C`?
Sfp PPTase inh: inconclusive; G9a block: 50µM*; Mm-Cpn inhibitor: -1%; VDR inh: -4%; PLK1 PBD block: -18%; CCT chaperon mod: -1

Results for O=C1C(Cl)=C(N2CCOCC2)C(=O)N1CCc1ccccc1 ?
Sfp PPTase inh: 4%; G9a block: 29%[12.7 µM]; Mm-Cpn inhibitor: 1%; VDR inh: -13%; PLK1 PBD block: -10%; CCT chaperon mod: 1

How did CC(C)CCNC(=O)c1cccc(Nc2nc3ccccc3n3nnnc23)c1 do in these assays?
G9a block: 8%[59 µM]; VDR inh: -13%

What do the screens show for `O=C1c2cccnc2C(Nc2ccc(Br)cc2)N1Cc1cccs1` (stereo not drawn)?
Sfp PPTase inh: -18%; G9a block: 50µM*; Mm-Cpn inhibitor: -14%; VDR inh: -8%; PLK1 PBD block: -29%; CCT chaperon mod: -3

What do the screens show for `CCCCCn1nc(-c2ccccc2)c2nc3ccccc3nc21`?
Sfp PPTase inh: 11%; G9a block: 350%[59 µM]; Mm-Cpn inhibitor: -6%; VDR inh: -17%; PLK1 PBD block: 21µM*; CCT chaperon mod: -3

Results for Cc1ccc(-n2c(NN)nc3ccccc3c2=O)c(C)c1 ?
Sfp PPTase inh: -11%; G9a block: -12%[59 µM]; Mm-Cpn inhibitor: 1%; VDR inh: 1%; PLK1 PBD block: -3%; CCT chaperon mod: -1

How did Cc1cc(C)n(C(C)CC(=O)Nc2cccc(C(F)(F)F)c2)n1 (stereo not drawn) do in these assays?
G9a block: 7%[59 µM]; VDR inh: 0%

Results for CCN(CC)c1ccc(C=Nc2ccc(C)cc2C)c(O)c1 ?
Sfp PPTase inh: -19%; Mm-Cpn inhibitor: -4%; VDR inh: 2%; PLK1 PBD block: -4%; CCT chaperon mod: 2

How did CCOc1ccccc1NC1c2ccccc2C(=O)N1c1cccnc1 (stereo not drawn) do in these assays?
Sfp PPTase inh: -2%; G9a block: 79µM*; Mm-Cpn inhibitor: -2%; VDR inh: 2%; PLK1 PBD block: -10%; CCT chaperon mod: -1

Results for COc1ccc(N2CCN(C(CNC(=O)c3ccco3)c3ccco3)CC2)cc1 (stereo not drawn) ?
G9a block: 28µM*; Mm-Cpn inhibitor: 0%; VDR inh: -9%; PLK1 PBD block: -6%; CCT chaperon mod: -5

Results for Cc1ccc(/C=C/C(=O)Nc2ncc(C)s2)o1 ?
Sfp PPTase inh: 13µM*; G9a block: 13µM*; Mm-Cpn inhibitor: -1%; VDR inh: -27%; PLK1 PBD block: -9%; CCT chaperon mod: -1

Results for COc1ccc2cc(CN(Cc3cccs3)Cc3nnnn3Cc3ccccc3)c(=O)[nH]c2c1 ?
Sfp PPTase inh: 0%; G9a block: 2%[59 µM]; Mm-Cpn inhibitor: -9%; VDR inh: 9%; PLK1 PBD block: -2%; CCT chaperon mod: -1

How did COc1cccc(-c2nnc(SCC3CNC(=O)O3)n2-c2ccc(Cl)cc2)c1 (stereo not drawn) do in these assays?
Sfp PPTase inh: 8%; G9a block: 14µM*; Mm-Cpn inhibitor: -6%; VDR inh: -3%; PLK1 PBD block: -5%; CCT chaperon mod: 0

How did CC(C)COc1ccccc1C1CC(=O)Nc2cc3c(cc21)OCO3 (stereo not drawn) do in these assays?
G9a block: inconclusive; VDR inh: -9%

Results for O=C(NNc1cccc(Cl)n1)c1cccnc1Cl ?
Sfp PPTase inh: 0%; G9a block: 10%[59 µM]; Mm-Cpn inhibitor: 2%; VDR inh: -18%; PLK1 PBD block: -7%; CCT chaperon mod: 1

What do the screens show for `CCS(=O)(=O)NCc1cn2c(C)csc2n1`?
Sfp PPTase inh: 14%; G9a block: 1%[59 µM]; Mm-Cpn inhibitor: -3%; VDR inh: -4%; PLK1 PBD block: -1%; CCT chaperon mod: 1

What do the screens show for `Nc1nnc(SCC(=O)NC2CCCC2)s1`?
Sfp PPTase inh: 11%; G9a block: 9%; Mm-Cpn inhibitor: 1%; VDR inh: -1%; PLK1 PBD block: 5%; CCT chaperon mod: -2

What do the screens show for `CC(/C=N/Nc1nc(C)cc(C)n1)=C\c1ccc(C(C)C)cc1`?
Sfp PPTase inh: 6%; G9a block: 40µM*; Mm-Cpn inhibitor: -1%; VDR inh: -4%; PLK1 PBD block: -10%; CCT chaperon mod: -2

Results for COc1ccc(NC(=O)Nc2nnc(N(C)C3CCCCC3)s2)c(OC)c1 ?
G9a block: -34%[59 µM]; VDR inh: -4%

How did CC(=O)Nc1ccc(SCC(=O)c2cc(C)ccc2C)cc1 do in these assays?
Sfp PPTase inh: -4%; G9a block: inconclusive; Mm-Cpn inhibitor: -3%; VDR inh: -14%; PLK1 PBD block: 19µM*; CCT chaperon mod: -1

What do the screens show for `CCN(CC(=O)NCc1ccc(Cl)cc1)C(=O)/C=C/c1ccc(Cl)c([N+](=O)[O-])c1`?
Sfp PPTase inh: 79µM*; G9a block: 28%; Mm-Cpn inhibitor: 1%; VDR inh: -23%; PLK1 PBD block: -13%; CCT chaperon mod: -4
